# Experimental data taken from paper PMC4336329 (PLoS ONE, 2015).
# About 14,000 (4.5%) of roughly 310,000 compounds showed an effect of 50% or more. Effects have a minus sign here. The sample as a whole holds a higher share of strong results than the screen did.
# Biological target: human ether-à-go-go-related gene (hERG) potassium channel (human, UniProt Q12809)
# Assay: primary screen, population patch clamp on CHO cells stably expressing hERG; higher = less effect of the substance
# 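Note: peak tail current of the secondary pulse compared with the same well before compound.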
# human ether-à-go-go-related gene (hERG) potassium channel, sequence (Q12809 whole entry, looked up): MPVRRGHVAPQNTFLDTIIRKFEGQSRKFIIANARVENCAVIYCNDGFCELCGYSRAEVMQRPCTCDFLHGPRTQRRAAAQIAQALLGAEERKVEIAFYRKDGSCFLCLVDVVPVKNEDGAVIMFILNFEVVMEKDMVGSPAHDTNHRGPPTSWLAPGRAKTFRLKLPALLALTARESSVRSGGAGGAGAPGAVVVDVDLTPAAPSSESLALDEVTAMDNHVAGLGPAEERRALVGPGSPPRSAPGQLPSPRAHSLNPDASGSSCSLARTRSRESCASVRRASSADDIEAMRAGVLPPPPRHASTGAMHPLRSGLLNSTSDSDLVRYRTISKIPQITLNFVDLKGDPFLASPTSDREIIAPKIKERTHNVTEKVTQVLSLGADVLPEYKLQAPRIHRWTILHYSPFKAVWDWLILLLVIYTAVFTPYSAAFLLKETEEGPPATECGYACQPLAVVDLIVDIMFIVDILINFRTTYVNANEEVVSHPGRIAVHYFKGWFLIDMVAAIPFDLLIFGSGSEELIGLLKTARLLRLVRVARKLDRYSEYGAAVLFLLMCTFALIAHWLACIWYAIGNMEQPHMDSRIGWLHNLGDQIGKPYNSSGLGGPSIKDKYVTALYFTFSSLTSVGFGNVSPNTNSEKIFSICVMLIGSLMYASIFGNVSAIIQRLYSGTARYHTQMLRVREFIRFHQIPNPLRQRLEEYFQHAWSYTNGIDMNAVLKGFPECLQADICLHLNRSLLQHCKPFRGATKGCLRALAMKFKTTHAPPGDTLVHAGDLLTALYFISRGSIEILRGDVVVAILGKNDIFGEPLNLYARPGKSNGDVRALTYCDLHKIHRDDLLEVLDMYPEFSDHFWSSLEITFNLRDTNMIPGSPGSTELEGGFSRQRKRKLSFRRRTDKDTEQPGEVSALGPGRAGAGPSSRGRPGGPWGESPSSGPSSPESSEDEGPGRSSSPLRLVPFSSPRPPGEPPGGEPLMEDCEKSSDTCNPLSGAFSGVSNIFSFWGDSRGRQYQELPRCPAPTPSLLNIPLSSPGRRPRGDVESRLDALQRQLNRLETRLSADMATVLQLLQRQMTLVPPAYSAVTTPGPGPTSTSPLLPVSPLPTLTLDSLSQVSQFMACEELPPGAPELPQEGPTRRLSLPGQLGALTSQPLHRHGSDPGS
row,Compound,"hERG current change (%, negative = inhibition) at 10uM"
1,O=C(CSc1nncn1-c1cccnc1)N(c1ccccc1)c1ccccc1,4.28%
2,CCc1cc2c(CN3CCN(Cc4ccccc4)CC3)cc(=O)oc2cc1O,-35.5%
3,COCCCN1C(=O)C(O)=C(C(C)=O)C1c1cccc(F)c1 (stereo not drawn),7.18%
4,O=C(c1ccco1)N1CCN(Cc2cn[nH]c2-c2cccc3ccccc23)CC1,-29.1%
5,Nc1cc(C(=O)N2CCN(c3ccc([N+](=O)[O-])cc3)CC2)ccc1N1CC2CC(C1)c1cccc(=O)n1C2 (stereo not drawn),-35.3%
6,C=CCn1cnc2c(oc3ccccc32)c1=O,4.04%
7,CN(C(=O)COC(=O)/C=C/c1cn(-c2ccccc2)nc1-c1ccc2c(c1)OCCO2)C1CCS(=O)(=O)C1 (stereo not drawn),-3.86%
8,C=CCc1cc(OC)ccc1OCC(O)CN1CCN(c2ccc(OC)cc2)CC1 (stereo not drawn),-59.7%
9,O=C1C2C3C=CC(C4CC34)C2C(=O)N1/N=C/c1ccc(-c2cccc([N+](=O)[O-])c2)o1 (stereo not drawn),-14.1%
10,Oc1ccc(C=NCCc2ccccc2)cc1,10.2%
11,CC(=NCCN1CCN(C(=S)Nc2ccccc2)CC1)C1=C(O)CC(C)(C)CC1=O,-15.3%
12,CCOC(=O)CNC(=O)C(=O)c1c(O)[nH]c2ccccc12,9.92%
13,Cc1cccc(Nc2nc(N)nc(CN3CCC(C(N)=O)CC3)n2)c1C,17.5%
14,COCCNC(=O)Cn1cc(C(=O)c2ccccc2F)c2ccccc21,12.5%
15,CCOc1ccc(NC(=O)[C@@H]2CCCN2C(=O)c2cccs2)cc1S(=O)(=O)N1CCOCC1,6.27%
16,O=C(O)C(=O)O.O=C(c1ccncc1)N1CCN(C2CCC(c3ccccc3)CC2)CC1 (stereo not drawn),-63.4%
17,O=[N+]([O-])c1ccc2c(c1)OCCOCCOCCOCCOCCOCCO2,-64.1%
18,CCc1c(C)sc2nc3c(C(=O)N4CCOCC4)cc(C(=O)c4ccccc4O)cn3c(=O)c12,-10.7%
19,Cc1ccc(-n2nc3c(=O)n(C(C)C(=O)NCc4ccc(Cl)cc4)nc(C)c3c2C)cc1 (stereo not drawn),-63.5%
20,CCOC(=O)N1CCN(C(=O)c2ccc(OC)cc2)CC1,19.8%
21,O=[N+]([O-])c1ccc(N2CCN(C(=S)Nc3ccc(F)cc3F)CC2)cc1,-18.5%
22,COc1ccc(C(=O)Nc2cc(C)nn2-c2nc3ccccc3[nH]2)c(OC)c1,-5.95%

row,Compound,"hERG current change (%, negative = inhibition) at 10uM"
1,COc1ccc(C2c3ccc(O)cc3Oc3ncn4nc(-c5ccccn5)nc4c32)cc1OC (stereo not drawn),-71.3%
2,CCc1cc2ccc(C)cc2nc1SCC(=O)NNC(=O)c1ccco1,12%
3,Cc1ccc(C(=O)Nc2ncc(Cc3ccc(F)cc3)s2)o1,-2.85%
4,O=S(=O)(Nc1ccc(Br)cc1)c1cccc(NC(=S)NCCN2CCOCC2)c1,3.16%
5,CC(=O)N1c2ccc(Cl)cc2C2OCCC2C1c1ccco1 (stereo not drawn),9.11%
6,COc1ccc(CN(C(=O)c2ccc(CN3CCOCC3)o2)C(C(=O)NCC2CCCO2)c2ccc(F)cc2)cc1 (stereo not drawn),-4.38%
7,CC(Nc1nc(N2CCOCC2)nc2ccccc12)c1ccccc1 (stereo not drawn),-73.8%
8,O=S(=O)(Nc1ccc(Cc2ccncc2)cc1)c1ccc(Cl)c(Cl)c1,-53.4%
9,COc1ccc(C(CNC(=O)c2ccc(OCc3ccccc3)cc2)N2CCOCC2)cc1 (stereo not drawn),-18.1%
10,CC(=O)N1CCN(C(=O)c2ccc(-c3ccccc3Cl)o2)CC1,-20%
11,O=[N+]([O-])c1ccc2c(c1N1CCCCC1)=NC1(CCCCC1)[N+]=2[O-],-8.78%
12,Cc1ccc(-c2csc3nc[nH]c(=O)c23)cc1,6.88%
13,CCOC(=O)C1CCN(C(=O)COc2cc(C)c(Br)c(C)c2)CC1,-43.2%
14,O=C(CSc1nc(=O)n(CCCN2CCOCC2)c2c1CCC2)Nc1ccc(F)cc1F,-41.8%
15,CCCCCn1c(=O)c(F)cn(Cc2ccc(OC)c([N+](=O)[O-])c2)c1=O,-56.6%
16,O=C(c1ccc(Cl)s1)N1CCCC1,-0.0803%
17,CC(=O)c1ccc(N(CC(=O)NC2CCCC2)C(=O)c2csnn2)cc1,13.8%
18,O=C(COC(=O)C1(c2ccccc2F)CCCC1)Nc1ncc(C(F)(F)F)cc1Cl,-10.1%
19,Cc1nc(C(=O)NC2CCOCC2)sc1C1(C)CC(c2ccccc2)=NO1 (stereo not drawn),-19.8%
20,c1coc(CNc2ncnc3sc4c(c23)CCCCC4)c1,-39.4%
21,Cc1cc(C)n(C(=O)c2cccc(S(=O)(=O)N3CCCC3)c2)n1,6.46%
22,O=C(O)C(=O)O.O=C(c1ccccc1)c1ccc(OCCCN2CCCC2)cc1,-70.6%

row,Compound,"hERG current change (%, negative = inhibition) at 10uM"
1,COc1ccc(NC(=O)CSc2c3c(nc4ccccc24)CCC3)c(OC)c1,-36.9%
2,CC(C)Cc1ccc(CN2CCCC(NC(=O)CCCN3CCCC3=O)C2)cc1 (stereo not drawn),-25.8%
3,COc1ccc(S(=O)(=O)N2N=C(c3cccc(NS(C)(=O)=O)c3)CC2c2ccco2)cc1 (stereo not drawn),-3.61%
4,CCSc1nnc([C@H](Cc2c[nH]c3ccccc23)NC(=O)OC(C)(C)C)o1,-21.5%
5,CCN(C(=O)CSc1nc2ccccc2c(=O)n1CCOC)C1CCS(=O)(=O)C1 (stereo not drawn),-61.2%
6,CCOC(=O)c1sc(NC(=O)c2ccc(S(=O)(=O)N3CCOCC3)cc2)nc1-c1ccccc1,-27.6%
7,COc1cc(/C=N/NC(=O)C(=O)NCc2cccnc2)cc(OC)c1OC,5.17%
8,C#CCNC(=O)C1=C[C@@H](c2ccccc2)C[C@@H](OCCCCO)O1,-13.4%
9,Cc1cc(C)[n+](Cc2ccccc2)cc1C(N)=O.[Cl-],16.6%
10,COc1ccc(C(=O)C[n+]2cccc3cc(OC)ccc32)cc1.[Br-],6.04%
11,CC(=O)n1cc([C@H]2C=C(C(=O)N3CCN(Cc4ccccc4)CC3)O[C@@H](OCCCCO)C2)c2ccccc21,-42.5%
12,Cc1cc(C)cc(OCC(=O)O/N=C(\N)c2ccccc2Cl)c1,-13.6%
13,CCOC(=O)C1CCN(C(=O)CNC(=O)c2nn(-c3ccc(OC)c(OC)c3)c(=O)c3ccccc23)CC1,-2.02%
14,O=C(CCC(=O)Nc1ccccc1)N/N=C/C=C/c1ccccc1,32.1%
15,Cc1nonc1OCCNc1ccc([N+](=O)[O-])cc1,-40.7%
16,O=S(=O)(Nc1ccc(Cc2ccncc2)cc1)c1ccc(Cl)cc1,12.4%
17,COc1ccc2cc(C(=O)C3CCCN(Cc4ccccn4)C3)ccc2c1 (stereo not drawn),-66.2%
18,CCOC(=O)c1c(NC(=O)c2ccccc2C(=O)O)sc2c1CCCC2,18%
19,CCc1nccn1CCC(=O)NC1CC(C)(C)Cc2c1cnn2-c1ccc(OC)cc1 (stereo not drawn),-16.2%
20,COc1ccc(-c2csc3nc(-c4ccccc4OC)oc(=O)c23)cc1,19.1%
21,CCC(CC)N1CCN(Cc2nc3ccc([N+](=O)[O-])cc3c(=O)n2-c2ccccc2F)CC1,-57%
22,CCc1nnc(NC(=O)Cc2ccc(Br)cc2)s1,12.4%

row,Compound,"hERG current change (%, negative = inhibition) at 10uM"
1,N#Cc1cccc(S(=O)(=O)N2CCN(c3ccnc4cc(Cl)ccc34)CC2)c1,-70.7%
2,COc1ccc(OCC(O)CN(CC(O)COc2ccc(OC)cc2)c2cccc(O)c2)cc1 (stereo not drawn),2.41%
3,COc1ccccc1CN1CC(C(=O)N2CCCCCCC2)CCC1=O (stereo not drawn),3.22%
4,COc1ccc(-n2c(CNc3ccc(C)cc3)nnc2SCc2ccccc2)cc1,-7.09%
5,C=CCNC(=O)C(C(=O)OCC)C1CCCCC1 (stereo not drawn),-53.3%
6,CCOC(=O)c1c(C)[nH]c(C)c1C(=O)COC(=O)c1cccc(S(=O)(=O)NC)c1,-7.56%
7,COc1ccccc1-c1c(C)nn2c(-c3ccccc3)cc(C)nc12,3.05%
8,Cc1cccc(NC(=O)CN(C)S(=O)(=O)c2ccc3c(c2)n(C)c(=O)c(=O)n3C)c1C,-7.72%
9,CCOc1cc(/C=N/NC(=O)c2nn(C)cc2Br)ccc1OCc1ccccc1,5.59%
10,COC(=O)CN(c1nc(C)cc(OC)n1)S(=O)(=O)c1ccc(C)cc1,-8.25%
11,CCOC(=O)N1CCN(C(=O)c2cc3c(s2)-c2c(C)cccc2OC3)CC1,-15.5%
12,COc1ccc(C(C)(C)C)cc1NC(=O)c1cccc(S(=O)(=O)N2CCN(C(C)=O)CC2)c1,11.5%
13,Cc1cc(=O)[nH]c(SCC(=O)N(CCC#N)c2ccccc2)c1C#N,15.3%
14,CC(=O)NCCn1c(C)cc2ccccc21,-55.1%
15,CC1CCCN(CCOCCOc2ccc(Cl)cc2Br)C1.O=C(O)C(=O)O (stereo not drawn),-61.1%
16,COc1ccc(CCNC(=O)C(=O)NCCCN2CCOCC2)cc1,7.99%
17,Cc1cc(C)cc(C(=O)N(CCc2ccccc2)C2=CC3CCC(C2)N3C)c1.Cl (stereo not drawn),-60.7%
18,NC(=O)CSc1nc2sc(-c3ccccc3)cc2c(=O)n1N,11%
19,COC(=O)c1cccc(NC(=S)Nc2ccccc2Cl)c1,-3.48%
20,Cc1ccc2oc(=O)c3cc(C(=O)NCCCN4CCc5ccccc5C4)sc3c2c1,-6.63%
21,CCOc1ccc2nc(N(CCN(C)C)C(=O)c3ccc4c(c3)CCCC4)sc2c1.Cl,-1.63%
